We go through eight compounds from PubChem BioAssay (NCI).

Molecules are shown by their SMILES. About 83,000 compounds went through this panel and 20% of them were active in at least one assay; those are over-represented in the sample as a whole.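 Method: cells in 96-well plates; compound added at one concentration; 48 h incubation; percent growth measured; values under 10 scored active.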 A number with no mark means an inactive call. Calls of active or inactive are those of the source.

What all share (assay): NCI-60 one-dose screen, 48 h (100 = growth as untreated, 0 = no growth, -100 = all killed)
Common to all, as to settings: 10 µM unless noted

In assay [1] the test system is NCI-H23 lung.
In assay [2] the test system is NCI-H226 lung.
Assay [3] deals with NCI-H322M lung.
Assay [4] deals with HOP-62 NSCLC.
Assay [5] relates to NCI-H460 lung.
Assay [6] concerns HOP-92 NSCLC.
Assay [7] relates to NCI-H522 lung.
Assay [8] concerns A549/ATCC NSCLC.
Assay [9] relates to 786-0 renal.
For assay [10], the system named is DU-145 prostate.
Assay [11] deals with K-562 leukemia.
Assay [12] deals with MALME-3M melanoma.
For assay [13], the system named is MDA-MB-231 breast.
The subject of assay [14] is RXF 393 renal.
The subject of assay [15] is SF-268 CNS.
The test system of assay [16] is SF-295 CNS.
For assay [17], the system named is SF-539 CNS.
For assay [18], the system named is UACC-257 melanoma.
The subject of assay [19] is M14 melanoma.

Regarding `CC(=O)c1cc2c(o1)C(=O)c1ccccc1C2=O`, the growth in assay [1] is -33.2% (active); in assay [2], -59.1% (active); in assay [3] it was -92.7% (active); in [4], -57.9% (active); in [5], -71.8% (active); in assay [6] it was -9.05% (active). Moreover, the growth is -56.8% (active) in assay [7]; -44.4% (active) in assay [8]; -93.4% (active) in assay [9]; -97.8% (active) in [10]; -24.9% (active) in assay [11]; -97.9% (active) in assay [12]. Further, the growth in assay [13] was -21.5% (active); in assay [14], -93.8% (active); in [15] it was -62.6% (active); in [16] it was -93.4% (active); in assay [17], -98.5% (active); in assay [18], -88.5% (active). The growth in assay [19] is -88.4% (active).

Turning to `COC(=O)c1ccc(CSc2nnc(-c3ccncc3)o2)cc1`, the growth in [1] was 105%; in assay [2] it was 102%; in assay [3], 93.4%; in assay [4], 92.4%; in assay [5], 108%; in [6], 108%. In addition, the growth is 86.3% in assay [7]; 99.9% in assay [8]; 100% in assay [9]; 114% in assay [10]; 93.9% in assay [11]; 103% in assay [12]. In addition, the growth in assay [13] is 106%; in assay [14] it was 122%; in assay [15], 101%; in assay [16] it was 109%; in assay [17], 98.7%; in [18] it was 99%. The growth in assay [19] is 102%.

Turning to `CNC(=O)NCC1OC(n2cnc3c(NC(=O)Nc4ccccc4)ncnc32)C2OC(C)(C)OC12` (configuration not stated), the growth was 87.3% in assay [1]; 109% in assay [2]; 101% in assay [3]; 99.3% in [4]; 101% in assay [5]; 14.4% in assay [6]. Moreover, the growth in assay [7] was 103%; in [8] it was 103%; in [9] it was 105%; in assay [10] it was 93.7%; in [11], 90.4%; in assay [12], 75.7%. The growth in [13] is 107%; in [14], 96.6%; in [15] it was 91.3%; in [16], 119%; in assay [17] it was 83.9%; in [18], 107%. In addition, in assay [19], the growth is 88.8%.

For the compound `CNCCNc1nc2ccccc2c2c(=O)c3cc(F)ccc3oc12`, the growth in [1] is 64.8%; in [2], 68%; in assay [3], 43.8%; in assay [4] it was 44.2%; in assay [5], 55.8%; in assay [6], 33.3%. The growth was 58% in [7]; 50.8% in assay [8]; 53.1% in [9]; 48.6% in assay [10]; 56% in assay [11]; 86.3% in [12]. Besides, the growth in [13] was 39.2%; in [14] it was 59.2%; in assay [15], 58.2%; in [16], 75.4%; in assay [17] it was 58.9%; in assay [18] it was 99.4%. In assay [19], the growth is 86.8%.

Turning to `CCNCCNc1cc(-c2ccc(Cl)cc2)c(C#N)c2nc3ccccc3n12`, the growth was 44.7% in assay [1]; 56% in assay [2]; 2.72% (active) in assay [3]; 1.55% (active) in assay [4]; -55.1% (active) in [5]; 53.9% in assay [6]. Moreover, the growth is -41.7% (active) in assay [7]; 6.12% (active) in assay [8]; -57.9% (active) in assay [9]; 26.4% in [10]; -48.1% (active) in assay [11]; -80.2% (active) in assay [12]. The growth is -57.4% (active) in [13]; -82.9% (active) in assay [14]; -12.6% (active) in assay [15]; -77.6% (active) in assay [16]; -91.4% (active) in assay [17]; -79.4% (active) in [18]. Moreover, the growth in [19] was -70.7% (active).

For the compound `C[C@H]1[C@H]2C3=CC[C@@H]4[C@@]5(C)C/C(=C/c6ccncc6)C(=O)C(C)(C)[C@@H]5CC[C@@]4(C)[C@]3(C)CC[C@@]2(C(=O)N2CCN(C)CC2)CC[C@@H]1C`, the growth in assay [1] is 93.2%; in [2] it was 85.5%; in assay [3], 78.2%; in assay [4], 74.7%; in assay [5], 68.3%; in assay [6], 42.8%. Moreover, the growth in [7] is 70%; in assay [8] it was 63.9%; in assay [9], 81.4%; in assay [10], 89.3%; in assay [11] it was 40.2%; in assay [12] it was 102%. Besides, the growth in assay [13] is 81.4%; in [14], 83.8%; in assay [15], 82.4%; in assay [16] it was 87.7%; in assay [17], 83.2%; in assay [18], 83.6%. Also, the growth in [19] was 65.7%.

`N=c1ccn2c(n1)OC1C(O)C(CO)OC12` (configuration not stated): the growth in assay [1] is 24.7%; in [2] it was 45.1%; in [3], 63.8%; in assay [4] it was 24.5%; in assay [5], -9.72% (active); in assay [6], 49.2%. Also, the growth is 35.9% in assay [7]; 16.2% in assay [8]; 15% in assay [9]; 11.7% in assay [10]; 94.5% in assay [11]; 43.5% in [12]. For the same compound, the growth is 91.7% in [13]; 28.7% in assay [14]; 40.9% in assay [15]; 36.7% in assay [16]; 25.1% in [17]; 54.6% in [18]. For the same compound, the growth in assay [19] was -25.5% (active).

With `Cn1c(NCCc2ccc(O)c(O)c2)nc2c1c(=O)n(Cc1ccc(Cl)cc1)c(=O)n2C`, the growth in assay [1] was 79.1%; in [2], 84.5%; in [3] it was 77.2%; in assay [4] it was 88.5%; in [5], 96.9%; in assay [6], 47.1%. For the same compound, the growth is -10.7% (active) in [7]; 104% in assay [8]; 92.1% in assay [9]; 87.3% in [10]; 77.1% in assay [11]; 82.3% in [12]. For the same compound, the growth in assay [13] was 52.3%; in assay [14], 73.2%; in [15] it was 72.4%; in assay [16], 103%; in assay [17], 82.7%; in assay [18] it was 117%. Also, in [19], the growth was 78.8%.
